Data on 97 sequences can be found in the supplement of paper PMC11417369.

Over roughly 25,000 sequences, “ln(normalized median fluorescence intensity)” has its median near 7.1; the highest 2% begin near 10. This excerpt belongs to a sample that is enriched for the highest values.

The experiment concerns PfSIP2 AP2 domain 1 (GST-tagged). The experiment can be described thus: gcPBM binding intensity (ln(normalized median fluorescence intensity)); higher = stronger DNA binding. In short, it runs like this: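 An Agilent 4 × 180k array of primer-extended double-stranded 36-bp intergenic genomic probes, with negative controls, was incubated for 1 h with GST-tagged P. falciparum DNA-binding domains expressed in E. coli. Alexa488 anti-GST antibody detected bound protein, scanned at 488 nm. Binding intensity is the highest Masliner-normalised natural-log median intensity across replicate spots of either probe orientation.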
For “TACGTAATAATATGCACACAAATAAACTTTATAAAT [CACACA_site3501]”, the “gcPBM binding intensity (ln)” value was 8.22.
Turning to “ACGAAAAGATATATATGTACATATATTAAAAAAAAA [XGTACX_site1517]”, the “gcPBM binding intensity (ln)” value came out at 7.01.
The figure for “TATTGTTCTTATTTAGTGCATATATAATATAATATA [GTGCAC_site9827]” is 9.38; for “TCTAACATATCTTTAATACACACTTAAAAAAGTACT [CACACA_site652]” it is 7.03.
The figure for “ATAATATATAATATAGTGCATTATTTATTAATTAAT [GTGCAC_site9852]” is 10.1.
Turning to “GATATATAAATAGATACACACATACATACATACATA [CACACA_site6260]”, the “gcPBM binding intensity (ln)” value was found to be 7.18.
The figure for “CACCCACCCAGACACACACACACACCCCCACCCATA [CACACA_site367]” is 7.6; for “ATATTAAAATTTTAATGTACATGCGTATGTAGGAAT [XGTACX_site1673]” it is 7.39.
With “TTTTTATTTTTTTATTTCTTATCAAATAAAATATAT [XGTACX_negctrl_site537]” the figure was 6.84.
With TTTTTTGTTATGCGGGTGCATATAATAATGTGATGA the figure was 10.8; with “TTATAATATATATAAAAGAAAAAAAATTATAATATA [CACACA_negctrl_site90]”, 6.69.
In the case of “ATTTTTTTTTTTTTTATTCCCCTTTCGAAAAAAACC [CACACA_negctrl_site1139]”, the “gcPBM binding intensity (ln)” value was 7.18.
The figure for “AATTTAATATAATGCACACATAAAAAAAAAAAAAAA [CACACA_site123]” is 7.42; for “TCAGATCCATAGAAGGTGCAAATAACAAAAATACAA [GTGCAC_site9610]” it is 10.9.
The figure for “ATGCATAAAAGAAATACACACATAAATATATAAATA [CACACA_site2163]” is 7.02; for “TAAAATATTATCTACGCACACATTAAAATAAAAAAA [CACACA_site3709]” it is 7.17; for “GGAAAAATATAATATGCATGTTATTATTTTTTTATA [TGCATGCA_site836]” it is 6.77.
With “AATTATATGAAATAAACACACATATGTAATATTACA [CACACA_site1928]” the figure was 6.76; with “TGTTTTTCATAGTGCACACATAACCAAAAATAGTAT [CACACA_site3150]”, 10.8; with “AAAAAAAAAAAACACACACACACACCCAAATATATA [CACACA_site150]”, 7.14.
On to “TCTTTTCTCGGAAGGGTGCAAGGAATTAATGAAATA [GTGCAC_site9706]”, for which the “gcPBM binding intensity (ln)” value is 11.1.
With “TATAAAAGTGGACACACACACATATATATATATATA [CACACA_site4673]” the figure was 9.47.
The figure for “TTTTTTTGTTTTGTTTTTTTTTTTTTTTTTTTTTTG [CACACA_negctrl_site570]” is 6.76; for “AGGATAACATACAAAAGTACATAAAACTAAAAAAAC [XGTACX_site26]” it is 7.32.
As for “ATATATATATAAAGTTGTACATTTTTTATTTTTTCA [XGTACX_site7847]”, the “gcPBM binding intensity (ln)” value stood at 9.04.
The figure for “TTCTTTTTAATGTCGGTGCAACTCCATAAAAACAAA [GTGCAC_site9488]” is 10.8; for “GTATAATATTTTAATGCACACACACTAATAAAAAAA [CACACA_site8939]” it is 7.65; for “AAAATATAATATATTGCACACAAAAAGTGAATTATT [CACACA_site8489]” it is 6.95.
The figure for “TATATATATATATATGTGCACTGAAAGAATTATACA [GTGCAC_site9586]” is 10.3; for “TTAAAAGAATATAATGCACACATTATTTTATTTTAT [CACACA_site3772]” it is 7.03.
For the sequence “TATTAATTATAAGATGCATGTGCAAAAATATGTTCC [TGCATGCA_site51]”, the “gcPBM binding intensity (ln)” value was determined as 7.6.
The figure for ACCATATAAAGTTAGGTGCATTTGTATGTATCTTAC is 9.18; for “TAATATAAAGGAAAAGAAAAGAAAAGAATATACAAT [CACACA_negctrl_site1369]” it is 6.69.
The figure for “ACAAAATTTACAAAATGTACAAAATATACAAAATAT [XGTACX_site6465]” is 6.99; for AATAAATTCATGATAGTGCAAAAATTATTTTTGTTA it is 8.49.
The figure for “AATACATATTCAAAGGTGCAAAATAAAAATATACAT [GTGCAC_site9743]” is 11; for “TTTTAGCACTTATTATAAGATATCAAAAAGATGGGT [XGTACX_negctrl_site325]” it is 7.32; for “GCAAAGCACAAATATGCATGTAGATATAGAATAATG [TGCATGCA_site382]” it is 7.68.
For the sequence “TATATTATTAATTAAGCACACATTATTTTTATAATA [CACACA_site3982]”, the “gcPBM binding intensity (ln)” value stood at 6.89.
Consider “ATTTTGTTATGAAACACACACATATAAATATAAATA [CACACA_site7679]”, for which the “gcPBM binding intensity (ln)” value was 7.26.
The figure for “ATGTTTGAGCCTAAGGTGCATATAAAAATATATGTG [GTGCAC_site9690]” is 10.7; for “TTATAATATTAATGTGCACACAATTAAAATATTATA [CACACA_site2046]” it is 9.4; for “AATATAAAAAGGCACACACACAAAAAAAAAAAAAAA [CACACA_site896]” it is 7.13.
With “TCTATTTTTTATATGGTGCATTGTTCTTATTAATAT [GTGCAC_site9392]” the figure was 10.5; with “AAAAAAAAAAAAAACACACACATGCACATCATATTA [CACACA_site4467]”, 7.43; with “AATATTACAATTTGGTGTACAGGTGCACATGCCTCA [XGTACX_site1730]”, 11.5.
Take “CTATAATAATAAAGTGAACACACACCGATAATATAT [CACACA_site9377]”: the “gcPBM binding intensity (ln)” value came out at 7.02.
With “ATACATTCAAAATATACACACATATATATATAATAT [CACACA_site950]” the figure was 7.13.
The figure for “TAAAATATTTCAAAGGTGCAATGATAATTTAAGACG [GTGCAC_site9609]” is 10.4.
As for “ATATTTATTTTATAAAGTACTAAAAAATATATTATA [XGTACX_site8522]”, the “gcPBM binding intensity (ln)” value was 6.9.
The figure for “AAGCGAATCTATATCACACACAAAAAAATCAGACTA [CACACA_site7072]” is 6.94.
The figure for “ATAACAAAATGAAGAGTGCATTACCAAGTGGGTAAA [GTGCAC_site9450]” is 8.64; for “TAAGTATAATATTGATGTACATATAATAACTTGTAT [XGTACX_site417]” it is 7.03.
For “TGTAATATGAAATGTGTACACACGCACCCACAAAAA [CACACA_site8948]”, the “gcPBM binding intensity (ln)” value stood at 10.9.
With “TTTATTTTTAACAGTGCACACATAACTTAATTATAT [CACACA_site8681]” the figure was 10.5; with “TTTCTTTTTTTTTAATGTACTTTTTTTATAAAAGGT [XGTACX_site5688]”, 7.27; with “ATATATTGCACTTTTTGTACATAATGAAAAATTTTT [XGTACX_site8223]”, 8.1.
With “ACATTAACATTGTTGGTGCAAAATTAATATGTTTTT [GTGCAC_site9673]” the figure was 9.77.
With “TATATATTAAAAATAGTGCAAAATAATATATATATA [GTGCAC_site9716]” the figure was 8.84; with “ATAAATTCTATGTATACACACATATATAATATATAT [CACACA_site2689]”, 7.26.
Turning to “AAAATTAACGAGTGCACACATATTTAGATAAAATAC [CACACA_site2936]”, the “gcPBM binding intensity (ln)” value came to 11.2.
The figure for “ATTTTTTTATTTTGTGCACACACATAAAAATATATA [CACACA_site762]” is 9.99; for “TGTGCATAATTTTGTGCACACCACGCTAATAATTTT [CACACA_site2915]” it is 10.9.
As to “ATATTTTTCAAACATCGTACATTATGAGTTAAAATT [XGTACX_site584]”, the “gcPBM binding intensity (ln)” value turned out to be 7.02.
The figure for “GTATTATTTTATGATGCATGTGTATTTCATATATGC [TGCATGCA_site660]” is 6.98; for “ATAAATAATAAAAAATGTACACATATAAATATAAAG [XGTACX_site727]” it is 7.11; for “TAAACATAAATATGCACACATATACATATATTCATA [CACACA_site2667]” it is 7.34.
The figure for “AAATGTTGAAAAATATGTACATATTATATATATTAT [XGTACX_site1165]” is 7.1.
With “TACCATAATCAATGCACACATAACAAAATATTATTA [CACACA_site2722]” the figure was 7.33.
In the case of “TCTTTCAATATTAATGCATGTTAATAATAAATTTTA [TGCATGCA_site448]”, the “gcPBM binding intensity (ln)” value came out at 6.89.
The figure for “TGAACAGGTCATAATTTACACACTATATATTTTATT [CACACA_site8123]” is 6.87.
With “TGAATAAATATAAAAGGTACACATATAAATATATAT [XGTACX_site6349]” the figure was 7.11; with TACAATATATTTATAGTGCATATTACTTTTAACTTT, 8.41; with “TTATATTAGCCGATGGTGCATATATTTATAGGAAAA [GTGCAC_site9518]”, 10.1.
With “TAACAATTAATAAAAGGTACACTTGAATATGCACCA [XGTACX_site2717]” the figure was 10.5; with “TATATATATATACATTGTACATTATTGATTATAACA [XGTACX_site1678]”, 9.52; with “TATGTATTTTTATGCACACATGCGTGGCTTATATAA [CACACA_site387]”, 7.39.
As to “TGTATATTTTAGTGATGTACTAATATTATTACTAAT [XGTACX_site3952]”, the “gcPBM binding intensity (ln)” value came to 6.99.
Regarding “TTAAGTAGTACATACACACACATATACAAAAAGAAA [CACACA_site3972]”, the “gcPBM binding intensity (ln)” value amounted to 7.3.
On to “ATTATGCACCAACACACACACACACTCCTAAAAAAT [CACACA_site8822]”, for which the “gcPBM binding intensity (ln)” value worked out at 11.1.
Regarding “ATTTATATTACCCTTGCATGTAGGTGCAATTTTTTT [TGCATGCA_site757]”, the “gcPBM binding intensity (ln)” value came to 11.
With “GATATATAAACATATACACACAAAAACATATTTATA [CACACA_site6734]” the figure was 6.98; with “ATAAAAAACTCAGAGCGTACATAATTTTTTCTATTT [XGTACX_site2803]”, 7.24; with “GGAAAAAATATATGCACACCCCCCAAAAAAAAAAAA [CACACA_site2222]”, 9.73.
The figure for “TTTTTATAATAAAAAAATATAACTATATTAAGCCAC [CACACA_negctrl_site555]” is 7.1; for “TTTAACTTTTATATAACACACATATTGTAATTATGT [CACACA_site6486]” it is 7.05; for “TATCTTATAAACTCTGCACACATAATATATTAAATG [CACACA_site8587]” it is 9.1.
For the sequence “AAGAAAATATATTCACATGAAGAATTAAAATAAAAC [TGCATGCA_negctrl_site119]”, the “gcPBM binding intensity (ln)” value was 7.14.
With “TATTTAAAATAATGTGCAAAAGAATAAATAAATAAA [TGCATGCA_negctrl_site194]” the figure was 7.23.
For the sequence “ATTATGTACAAAATGGTGCAATATTATACATATATA [GTGCAC_site9468]”, the “gcPBM binding intensity (ln)” value is 10.4.
Turning to “GTTAACAAATAATGCACACAAATGGATAAAATTATA [CACACA_site3725]”, the “gcPBM binding intensity (ln)” value was 7.68.
With “TTTTTTTTTTTTTTGGTGCAGTTCACATATTATATA [GTGCAC_site9996]” the figure was 9.48.
The figure for “AATAATGAATTGAAATGTACATATTTTTATTAATAC [XGTACX_site8899]” is 7.15.
For “ATATTATATTGGATGTTGCACTTAACAAAAGGATAT [GTGCAC_site9478]”, the “gcPBM binding intensity (ln)” value is 8.76.
With “AACTCATAGGAGTGTGCACACAAAAAATTAAAAAAA [CACACA_site8996]” the figure was 9.24.
Consider “TTTTATTTCTTTGCACCATTTTAAATACAAACAAAT [CACACA_negctrl_site1553]”, for which the “gcPBM binding intensity (ln)” value was found to be 10.7.
The figure for “GTATTATATATATAGGTGCATATATATATATAAATA [GTGCAC_site9787]” is 10.8.
